# Data taken from PubChem BioAssay.
# “And” between values parts separate entries of the source, which are not always exact repeats. Identical values can stand only once. The source made the active and inactive calls. Unless noted, no stated cut-off is given here; in the data, active means inhibition above about 80%; inactive means the rest.
# Legend:
# [1] = growth inhibition, single agent or in combination, cell-based, chromothripsis tumors, cisplatin or BGB combos (AID 1671449); details: LFS_MB_P medulloblastoma cells;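 further: cells exposed for 96 hours; 0% = vehicle DMSO and 100% = killing by high DMSO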
# [2] = growth inhibition, single agent and combos, cell-based, chromothripsis tumors, cisplatin or BGB combos (AID 1671450); details: HDN33 neuroblastoma cells, stronger effect = higher value;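 further: cells exposed to compound for four days; 0% = vehicle DMSO and 100% = cell killing by high DMSO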
# [3] = growth inhibition, single agents and combos, ICB984, cell-based, cisplatin or BGB combos, synergistic combos for chromothripsis tumors (AID 1671451; call rule not given here;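 further: cells exposed for 96 hours before readout; 0% = vehicle DMSO and 100% = killing by high DMSO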); details: ICB984 medulloblastoma cells, drug combinations, stronger effect = higher value
# [4] = growth inhibition, single agents and combos, LFS_MB_1R, cell-based, cisplatin or BGB combos, synergistic combos for chromothripsis tumors (AID 1671452); details: LFS_MB_1R medulloblastoma cells, stronger effect = higher value;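 further: cells exposed for 96 hours before readout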
# [5] = growth inhibition, single agents and combos, HTB85, cell-based, BGB or cisplatin IC20 combos, synergistic combos for chromothripsis tumors (AID 1671453); details: HTB85 osteosarcoma cells, drug combinations, stronger effect = higher value;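 further: cells exposed for 96 hours before readout; 0% = vehicle DMSO and 100% = high DMSO killing control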
# [6] = growth inhibition, single agents and combos, CRL2098, cell-based, BGB or cisplatin IC20 combos, synergistic combos for chromothripsis tumors (AID 1671454); details: CRL2098 osteosarcoma cells, drug combinations, stronger effect = higher value;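 further: cells exposed for 96 h before readout; 0% = vehicle DMSO and 100% = killing by high DMSO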
# [7] = growth inhibition, single agents and combos, HD-MB03, cell-based, BGB or cisplatin IC20 combos, synergistic combos for chromothripsis tumors (AID 1671455; in the data active means inhibition above about 83%;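 further: 0% = vehicle DMSO and 100% = high DMSO as cytotoxic control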); details: HD-MB03 medulloblastoma cells, stronger effect = higher value
# [8] = growth inhibition, single agents and combos, UWB1.289, cell-based, BGB or cisplatin combos, synergistic combos for chromothripsis tumors (AID 1671456); details: UWB1.289 ovarian carcinoma cells, stronger effect = higher value;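 further: cells exposed to compound for four days; 0% = vehicle DMSO and 100% = killing by high DMSO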
# [9] = growth inhibition, single agents and combos, LFS_MB_2R, cell-based, cisplatin combos, synergistic combos for chromothripsis tumors (AID 1671457); details: LFS_MB_2R medulloblastoma cells, stronger effect = higher value;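 further: cells exposed to compound for four days before readout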
# [10] = growth inhibition, MDA-MB-436, cell-based, BGB or cisplatin combos, synergistic combos for chromothripsis tumors (AID 1671458; call rule not given here;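 further: cells exposed for 96 hours; 0% = vehicle DMSO and 100% = killing by high DMSO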); details: MDA-MB-436 breast carcinoma growth inhibition, drug combinations, stronger effect = higher value
# [11] = UWB1.289_BRCA1 ovarian cancer growth, cell-based, BGB or cisplatin combinations (AID 1671459); details: UWB1.289 BRCA1 ovarian carcinoma, drug combinations, stronger effect = higher value
# [12] = drug combination toxicity in non-malignant astrocytes – cell-based, BGB or cisplatin IC20 combos, cytotoxicity control for chromothriptic childhood tumor combination screen (AID 1671460); details: Human astrocytes, viability inhibition, drug combinations, at 0.5 µM, stronger effect = higher value;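 further: cells exposed to compounds for 96 hours before viability readout; 0% = vehicle and 100% = killing control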
# [13] = BT084 cell growth, single and combined drugs, ICGC_MB145, cisplatin and BGB IC40 combos (AID 1671461); details: BT084 medulloblastoma cells, drug combinations, stronger effect = higher value;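 further: cells exposed to drugs for 96 hours; 0% = vehicle DMSO and 100% = high DMSO full killing control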
# [14] = RCMB18 cell growth, single agent and combined, cisplatin and BGB IC40 combos (AID 1671462); details: RCMB18 medulloblastoma cells, stronger effect = higher value;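 further: cells exposed to compound for four days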
# [15] = CRL1545 cell growth, single agent and combined, cisplatin and BGB IC20 combos (AID 1671464); details: CRL1545 osteosarcoma cells, stronger effect = higher value;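 further: cells exposed to compound for 96 hours before readout; 0% = vehicle DMSO and 100% = high DMSO killing control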
# [16] = measured here: combination with BGB IC40, at 0.05 µM
# [17] = measured here: with BGB IC20 combination, at 0.5 µM
# [18] = measured here: with cisplatin IC20 combination, at 0.5 µM
# [19] = measured here: combination with cisplatin, at 0.5 µM
# [20] = measured here: combination with cisplatin, at 5 µM
smiles,measurement,setting,value
CCCCNNC(=O)c1ccc(Br)cc1,inhibition,"[1]; at 0.5 µM, stronger effect = higher value",-28.6% (inactive) and -13.6% (inactive)
same,inhibition,"[1]; measured here: combination with BGB IC20, at 0.005 µM",-3.01% and -23.3%
same,inhibition,"[1]; measured here: combination with BGB IC40, at 0.005 µM",-22.6% and -43.3%
same,inhibition,[1]; [16],-0.924% and -28%
same,inhibition,"[1]; measured here: combination with cisplatin, at 0.5 µM, stronger effect = higher value",-32% and -11.5%
same,inhibition,"[1]; measured here: combination with cisplatin, at 5 µM, stronger effect = higher value",-36.2% and 31.8%
same,inhibition,"[2]; BGB combo, at 5 µM",-6.55% and 1.44%
same,inhibition,[2]; at 0.5 µM,0.02% (inactive) and -19.7% (inactive)
same,inhibition,"[2]; cisplatin combo, at 5 µM",13.1% and 50.6%
same,inhibition,[2]; [17],3.17% and -28.2%
same,inhibition,[2]; [18],-1.75% and -2.85%
same,inhibition,"[2]; single agent, at 5 µM",4.48% and -2.92%
same,inhibition,"[3]; BGB IC20 combo, at 0.005 µM",-0.717% and -27.2%
same,inhibition,"[3]; BGB IC40 combo, at 0.005 µM",-41.6% and -37.1%
same,inhibition,"[3]; BGB IC40 combo, at 0.05 µM",-16% and 7.68%
same,inhibition,[3]; at 0.5 µM,-18.8% (inactive) and -23.4% (inactive)
same,inhibition,"[3]; cisplatin combo, at 0.05 µM",-20.6% and 3.05%
same,inhibition,"[3]; cisplatin combo, at 0.5 µM",-33.8% and -35%
same,inhibition,"[3]; cisplatin combo, at 5 µM",-37.9% and -23%
same,inhibition,"[3]; measured here: 5 uM single agent, at 5 µM",-7.59% and -16.8%
same,inhibition,[4]; at 0.5 µM,-6.14% (inactive) and -24.9% (inactive)
same,inhibition,[4]; [16],-4.43% and -39.3%
same,inhibition,[4]; [19],15.7% and -27.4%
same,inhibition,[4]; [20],-45.3% and 33.7%
same,inhibition,[5]; at 0.5 µM,-6.38% (inactive) and -12% (inactive)
same,inhibition,"[5]; measured here: with BGB IC20, at 0.5 µM",-9.67% and -6.58%
same,inhibition,"[5]; measured here: with BGB IC20, at 5 µM",-16.5% and 39.7%
same,inhibition,"[5]; measured here: with cisplatin IC20, at 0.5 µM",-16.9% and -17.5%
same,inhibition,"[5]; measured here: with cisplatin IC20, at 5 µM",-4.96% and 37.1%
same,inhibition,"[5]; single agent, at 5 µM",0.402% and 2.14%
same,inhibition,[6]; at 0.5 µM,-42.1% (inactive) and -78.1% (inactive)
same,inhibition,"[6]; measured here: combination with BGB at IC20, at 0.5 µM",-11% and -84.3%
same,inhibition,"[6]; measured here: combination with cisplatin at IC20, at 0.5 µM",-47% and -80.1%
same,inhibition,[7]; at 0.5 µM,-7.76% (inactive) and -11.7% (inactive)
same,inhibition,"[7]; measured here: combo with BGB at IC20, at 0.5 µM",-11.6% and -15%
same,inhibition,"[7]; measured here: combo with cisplatin at IC20, at 0.5 µM",-8.41% and -15%
same,inhibition,[8]; at 0.5 µM,-8.32% (inactive) and -3.86% (inactive)
same,inhibition,"[8]; measured here: inhibition with BGB combination, at 0.05 µM",-23.9% and -19.8%
same,inhibition,"[8]; measured here: inhibition with cisplatin combination, at 0.05 µM",-10.7% and -18.7%
same,inhibition,[9]; at 0.5 µM,-9.05% (inactive) and -20.7% (inactive)
same,inhibition,[9]; [19],-22% and -6.47%
same,inhibition,[9]; [20],-14.2% and 13.9%
same,inhibition,[10]; at 0.5 µM,-12.3% (inactive) and -16% (inactive)
same,inhibition,"[10]; measured here: BGB combination, at 0.5 µM",-20.8% and -8.47%
same,inhibition,"[10]; measured here: BGB combination, at 5 µM",-14.9% and -12.9%
same,inhibition,"[10]; measured here: cisplatin combination, at 0.5 µM",-6.74% and -30.9%
same,inhibition,"[10]; measured here: cisplatin combination, at 5 µM",-0.941% and -3.8%
same,inhibition,"[11]; BGB combination, concentration series, at 5 µM",6.4% and 33.8%
same,inhibition,[11]; at 0.5 µM,-7.63% (inactive) and -13.8% (inactive)
same,inhibition,"[11]; cisplatin combination, concentration series, at 5 µM",26% and 52.3%
same,inhibition,[12],8.76% (inactive) and -0.16% (inactive)
same,inhibition,[12]; measured here: combo with BGB IC20,10.6% and 7.19%
same,inhibition,[12]; measured here: combo with cisplatin IC20,16.8% and 11.7%
same,inhibition,[13]; at 0.5 µM,-6.87% (inactive) and -6.41% (inactive)
same,inhibition,"[13]; cisplatin combination, at 0.5 µM",-5.88% and 9.41%
same,inhibition,"[13]; cisplatin combination, at 5 µM",5.88% and 9.57%
same,inhibition,"[13]; measured here: BGB IC40 combination 0.05 uM, at 0.05 µM",-2.71% and -30.8%
same,inhibition,"[13]; single agent, at 5 µM",3.58% and 5.96%
same,inhibition,[14]; at 0.5 µM,-14.6% (inactive) and -4.43% (inactive)
same,inhibition,"[14]; cisplatin combo, at 5 µM",-8.38% and 43.4%
same,inhibition,"[14]; measured here: BGB IC40 combination, at 0.05 µM",-7.86% and -8.38%
same,inhibition,[14]; [19],-0.38% and 8.6%
same,inhibition,"[14]; single agent, at 5 µM",-15.8% and 24%
same,inhibition,[15]; at 0.5 µM,-8.18% (inactive) and -0.65% (inactive)
same,inhibition,[15]; [17],-10.3% and -18.8%
same,inhibition,[15]; [18],-7.12% and 6.96%
same,inhibition,"[15]; single agent, at 0.05 µM",-17.3% and -29.7%
same,inhibition,"[15]; single agent, at 5 µM",-21.8% and -15.7%
